14 compounds from PubChem BioAssay (NCI) can be followed below.

Test systems include DU-145 prostate; K-562 leukemia; MALME-3M melanoma; MDA-MB-231 breast; RXF 393 renal; SF-268 CNS; SF-295 CNS; SF-539 CNS; UACC-257 melanoma; M14 melanoma.
Experiment in all cases: NCI-60 one-dose screen, 48 h (100 = growth as untreated, 0 = no growth, -100 = all killed)
What all share (conditions): 10 µM unless noted

About 83,000 compounds went through this panel and 20% of them were active in at least one assay; those are over-represented in the sample as a whole.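 Single-concentration screen, 48 h exposure, 96-well plates. Endpoint: percent growth. Below 10 = active.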 Values without a mark were called inactive. Active and inactive are the calls of the source.

In the case of `Cc1ccc2nc(-c3cc4c([nH]c5ccccc54)c(-c4ccc(F)c(F)c4)n3)[nH]c2c1`, the growth with DU-145 prostate was 80.8%; in the test on K-562 leukemia, 65.9%; in the test with MALME-3M melanoma, 120%; in the test with MDA-MB-231 breast it was 60.8%; in the test with RXF 393 renal, 88.5%; in the test on SF-268 CNS, 95.4%. The growth with SF-295 CNS is 88.7%; with SF-539 CNS it was 89.5%; in the test with UACC-257 melanoma, 104%; in the test on M14 melanoma, 83.5%.
As for `Nc1nc(-c2ccccc2)c(CCCOc2ccc(NC(=O)CBr)cc2)c(=O)[nH]1`, the growth with DU-145 prostate is 104%; in the test with K-562 leukemia it was 94.3%; in the test on MALME-3M melanoma, 123%; with MDA-MB-231 breast it was 87.4%; in the test with RXF 393 renal, 106%; in the test on SF-268 CNS, 91.8%. Moreover, the growth in the test with SF-295 CNS was 117%; in the test on SF-539 CNS, 93.1%; in the test on UACC-257 melanoma it was 86.9%; with M14 melanoma it was 104%.
For the compound `CC12CCC3C4(C)COC(c5ccccc5Cl)OC4CCC3(C)C1CC(C1=CCOC1=O)O2` (stereo not given), the growth in the test with DU-145 prostate was 83.9%; in the test with K-562 leukemia it was 23.9%; with MALME-3M melanoma it was 90.6%; in the test on MDA-MB-231 breast, 71.7%; in the test with RXF 393 renal, 80.4%; in the test on SF-268 CNS it was 70.1%. Also, the growth in the test on SF-295 CNS was 64.3%; with SF-539 CNS, 84.7%; in the test with UACC-257 melanoma, 49.3%; in the test with M14 melanoma, 65.9%.
Turning to `O=C1NN(C(=O)c2ccc(Cl)cc2)C(c2ccccc2)=N/C1=C\c1ccc(F)cc1`, the growth is 112% in the test with DU-145 prostate; 83.2% in the test with K-562 leukemia; 85.6% with MALME-3M melanoma; 68% with MDA-MB-231 breast; 84.2% in the test on RXF 393 renal; 105% with SF-268 CNS. The growth was 72.9% in the test with SF-295 CNS, 84.8% in the test with SF-539 CNS, 102% with UACC-257 melanoma and 86.2% with M14 melanoma.
Consider `O=C(O)COc1ccc(-c2cssc2=S)cc1`, for which the growth with DU-145 prostate is 120%; with K-562 leukemia, 115%; in the test on MALME-3M melanoma, 97%; with MDA-MB-231 breast, 110%; in the test with RXF 393 renal, 107%; in the test with SF-268 CNS, 105%. Further, the growth with SF-295 CNS is 97.3%; in the test with SF-539 CNS, 96.3%; in the test on UACC-257 melanoma, 94.5%; in the test with M14 melanoma it was 105%.
With `CC(C)(C)c1[nH]nc2c1C(c1cc3ccccc3[nH]c1=O)Nc1cc(C(=O)Nc3ccc(Cl)cc3)ccc1N2` (stereo not given), the growth is 83.8% in the test with DU-145 prostate; 39.2% in the test with K-562 leukemia; 80.6% in the test on MALME-3M melanoma; 85.6% in the test on MDA-MB-231 breast; 43.9% with RXF 393 renal; 62.2% in the test on SF-268 CNS. Moreover, the growth is 38.5% with SF-295 CNS, 85.8% in the test with SF-539 CNS, 83.9% with UACC-257 melanoma and 53.5% with M14 melanoma.
Regarding `CCCCOc1ccc(/C=C2/SC(N3CCOCC3)=NC2=O)cc1OCC`, the growth is 99.4% with DU-145 prostate; 86.4% in the test with K-562 leukemia; 93.1% in the test on MALME-3M melanoma; 83.8% in the test on MDA-MB-231 breast; 94.6% with RXF 393 renal; 99.2% with SF-268 CNS. The growth was 100% in the test with SF-295 CNS, 86.4% in the test with SF-539 CNS, 108% in the test with UACC-257 melanoma and 91.8% in the test with M14 melanoma.
With `CC(C)NCCCNC1=C(Cl)C(=O)c2ccccc2C1=O`, the growth with DU-145 prostate is 47.8%; with K-562 leukemia, -41.9% (active); with MALME-3M melanoma, -78% (active); in the test with MDA-MB-231 breast it was 76.3%; with RXF 393 renal, 119%; with SF-268 CNS, 91.5%. Besides, the growth with SF-295 CNS was 57.4%; in the test with SF-539 CNS it was 119%; with UACC-257 melanoma, 3.04% (active); in the test with M14 melanoma it was 74.3%.
For the compound `CCn1c2ccccc2c2cc(NC(=O)Nc3ccc([N+](=O)[O-])cc3C)ccc21`, the growth with DU-145 prostate was 65.7%; in the test with K-562 leukemia, 8.55% (active); in the test on MALME-3M melanoma, 64.5%; in the test with MDA-MB-231 breast it was 29.3%; in the test on RXF 393 renal, -31.1% (active); in the test on SF-268 CNS, 64.9%. The growth with SF-295 CNS was 13.1%; in the test on SF-539 CNS it was 47%; with UACC-257 melanoma it was 20%; in the test on M14 melanoma it was 32.6%.
For `CCN(CC)CCCNc1nccc2ccc(Cl)cc12`, the growth is 113% in the test with DU-145 prostate; 107% in the test on K-562 leukemia; 111% in the test with MALME-3M melanoma; 87% with MDA-MB-231 breast; 97.6% in the test on RXF 393 renal; 111% in the test with SF-268 CNS. Moreover, the growth with SF-295 CNS was 100%; in the test on SF-539 CNS, 104%; in the test on UACC-257 melanoma it was 91%; in the test on M14 melanoma, 95%.
On to `CC12CCC3C4(C)COC(c5ccco5)OC4CCC3(C)C1CC(C1=CCOC1=O)O2` (stereo not given), for which the growth is 107% in the test with DU-145 prostate; 92.6% in the test on K-562 leukemia; 98.5% in the test with MALME-3M melanoma; 90.2% in the test with MDA-MB-231 breast; 99.3% with RXF 393 renal; 98.5% in the test with SF-268 CNS. Besides, the growth with SF-295 CNS is 97.9%; in the test with SF-539 CNS, 107%; with UACC-257 melanoma, 110%; in the test with M14 melanoma, 98.6%.
For `CC(C)(C)Nc1c(-c2cccs2)nc2ncccn12`, the growth with DU-145 prostate is 105%; with K-562 leukemia, 86.5%; with MALME-3M melanoma, 99.9%; in the test on MDA-MB-231 breast it was 108%; in the test on RXF 393 renal it was 98.9%; with SF-268 CNS, 97.5%. Also, the growth was 99.5% in the test on SF-295 CNS, 97.5% in the test with SF-539 CNS, 90.5% in the test on UACC-257 melanoma and 106% with M14 melanoma.
`COc1ccc(Nc2[nH]n3c(=O)cc(C)nc3c2C(N)=O)c(OC)c1`: the growth was 112% with DU-145 prostate; 101% in the test on K-562 leukemia; 126% with MALME-3M melanoma; 84.9% with MDA-MB-231 breast; 98.1% in the test on RXF 393 renal; 97.8% in the test with SF-268 CNS. Also, the growth with SF-295 CNS was 102%; in the test on SF-539 CNS, 91.2%; with UACC-257 melanoma it was 85.1%; in the test on M14 melanoma it was 106%.
Take `O=C1/C(=C/c2ccccc2)Oc2ccc(O)c(I)c21`: the growth in the test on DU-145 prostate was 111%; with K-562 leukemia, 99.5%; in the test with MALME-3M melanoma it was 101%; in the test with MDA-MB-231 breast, 81%; in the test on RXF 393 renal, 108%; in the test on SF-268 CNS, 82.6%. In addition, the growth with SF-295 CNS was 104%; in the test with SF-539 CNS it was 87.7%; in the test with UACC-257 melanoma it was 96.6%; in the test with M14 melanoma it was 98.5%.
